Laboratory results published in the supplement of paper PMC6555819.

How the values were obtained:
Assay in all cases: PBM binding z-score (relative to random genomic background probes); higher = stronger binding; sequences stand for … in GC…GCGATTGACAGCGTAGAATGAAGG
[1] = system: PPARg:RXRa DBDmut IVT, anti-RXR (DBD mutation: RXRa K156A/R161A, NR concentration 270 nM, RXRa partner concentration 90 nM)
How it was run: (§1)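 The probes on custom Agilent 4×180K protein-binding microarrays were double-stranded, with 34-nt variable regions bearing direct-repeat seeds, single-nucleotide variants, half-site ablations and random human genomic background sequences. Incubation lasted 1 h with ligand-free nuclear receptor dimers in PBS pH 7.4, 2% milk, 0.02% Triton X-100, 1 mM DTT, 0.2 mg/mL BSA and 0.4 mg/ml salmon testes DNA. Antibodies against each partner (one per run) detected bound dimers, and fluorescence scans were regression-normalized. Binding z-scores take the random background probes as reference.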

[2] = system: PPARg:RXRa IVT, anti-PPARg (NR concentration 270 nM, RXRa partner concentration 90 nM)
How it was run: as §1

[3] = system: PPARg DBDmut:RXRa IVT, anti-PPARg (DBD mutation: PPARg1 K132A/R137A, NR concentration 270 nM, RXRa partner concentration 90 nM)
How it was run: as §1

[4] = system: PPARg DBDmut IVT, anti-PPARg (DBD mutation: PPARg1 K132A/R137A, NR concentration 270 nM)
How it was run: as §1

[5] = system: PPARg homodimer (NR concentration 180 nM)
How it was run: as §1

[6] = system: PXR:RXRa (NR concentration 270 nM, RXRa partner concentration 90 nM)
How it was run: as §1

[7] = system: PXR homodimer (NR concentration 270 nM)
How it was run: as §1

[8] = system: RARa:RXR (NR concentration 270 nM, RXRa partner concentration 90 nM)
How it was run: as §1

[9] = system: RARa homodimer (NR concentration 270 nM)
How it was run: as §1

[10] = system: RARb:RXRa (NR concentration 270 nM, RXRa partner concentration 90 nM)
How it was run: as §1

[11] = system: RARb homodimer (NR concentration 270 nM)
How it was run: as §1

[12] = system: RARg:RXRa (NR concentration 270 nM, RXRa partner concentration 90 nM)
How it was run: as §1

[13] = system: RARg homodimer (NR concentration 270 nM)
How it was run: as §1

[14] = system: RXRa DBDmut IVT, anti-RXR (DBD mutation: RXRa K156A/R161A, NR concentration 90 nM)
How it was run: as §1

[15] = system: RXRa homodimer (NR concentration 180 nM)
How it was run: as §1

[16] = system: THRa:RXRa (NR concentration 90 nM, RXRa partner concentration 90 nM)
How it was run: as §1

[17] = system: THRa homodimer (NR concentration 90 nM)
How it was run: as §1

[18] = system: VDR homodimer (NR concentration 270 nM)
How it was run: as §1

| Sequence | PBM binding z-score [1] | PBM binding z-score [2] | PBM binding z-score [3] | PBM binding z-score [4] | PBM binding z-score [5] | PBM binding z-score [6] | PBM binding z-score [7] | PBM binding z-score [8] | PBM binding z-score [9] | PBM binding z-score [10] | PBM binding z-score [11] | PBM binding z-score [12] | PBM binding z-score [13] | PBM binding z-score [14] | PBM binding z-score [15] | PBM binding z-score [16] | PBM binding z-score [17] | PBM binding z-score [18] |
| --- | --- | --- | --- | --- | --- | --- | --- | --- | --- | --- | --- | --- | --- | --- | --- | --- | --- | --- |
| CCGACTGGGGCATAAGGTGACCATAAGCCAGCCC | 2.39 | 3.15 | -0.511 | -1.28 | 0.186 | -0.504 | -0.373 | 0.332 | -0.248 | 1.23 | 1.26 | 0.678 | 0.621 | -1.25 | 0.516 | 1.7 | 0.792 | -0.621 |
| TCTTATAGGTAAACAGGTGAAAGTCCGTAAGTTA | 4.87 | 4.49 | 1.36 | 1.34 | 1.19 | 0.753 | 0.655 | 0.981 | 0.803 | 0.791 | 0.802 | 0.615 | 0.392 | 1.1 | 0.864 | 0.793 | 0.397 | 0.462 |
| ACGAGCAGGCCAAGGGTCACTCAAGATTAGTCCG | 0.294 | 2.7 | -0.273 | -0.61 | 1.76 | 3.15 | -0.226 | 4.01 | 0.319 | 3.69 | 3.96 | 4.21 | 4 | 0.0917 | 4.07 | 2.69 | 0.262 | 0.916 |
| CCGACTGGGGCAAAGGTTACCAGACTCAGTACGA | 4.51 | 5.88 | -0.692 | -1.09 | 0.726 | 2.48 | -0.264 | 3.64 | -0.558 | 2.66 | 2.19 | 3.65 | 1.61 | -0.175 | 3.93 | 1.73 | -0.362 | 0.000123 |
| ATCTCTAGGTAACTAGTTCAGTGAAAGAGAGGAC | 2.81 | 2.6 | 1.49 | 0.893 | 0.154 | 0.527 | 0.481 | 0.382 | 0.388 | 0.464 | 0.47 | 0.193 | 0.685 | -0.215 | 0.0901 | 0.996 | 0.507 | 0.877 |
| CCGACTGGGGCATAAGGTTGCCATAAGCCAGCCC | 2.51 | 2.07 | -0.622 | -1.53 | -0.22 | -0.532 | -0.499 | 0.0769 | -0.329 | 0.569 | 0.294 | 0.249 | 0.278 | -0.617 | -0.0266 | 0.276 | -0.00565 | -0.0503 |
| ATCTCTAGGTAAGACTCAGTTCTGTGAAGAACGC | 1.91 | 0.663 | 0.175 | 0.855 | 0.76 | 0.28 | 0.287 | 0.274 | 1.02 | -0.117 | 0.00747 | -0.271 | 0.0813 | 0.193 | -0.166 | 0.394 | 0.633 | 0.278 |
| CCTTACGGGTCACGCCAGGTTATAGCATCGGAGT | 3.85 | 4.83 | 0.182 | 0.0773 | 2.19 | 5.46 | 0.316 | 4.98 | 1.14 | 4.35 | 3.89 | 5.65 | 5.54 | 1.75 | 6.22 | 5.03 | 0.956 | 0.985 |
| AGAATGAAGTTATACGTAGATCAGGGAAGAAAGT | -0.998 | -0.385 | 1.2 | 0.896 | -0.353 | -0.161 | 0.326 | -0.215 | 0.239 | -0.131 | -0.451 | 0.0716 | 0.29 | -0.796 | -0.0486 | -0.563 | -0.66 | -0.183 |
| TCATATAGGTCAAGGTGAAAGTCGAACGATATGA | 6.82 | 7.8 | 3.34 | 3.56 | 2.98 | 3.06 | 0.0786 | 3.99 | 0.732 | 4.84 | 3.84 | 5.31 | 5.43 | 1.56 | 5.05 | 3.47 | 1.36 | 0.356 |
| TTACCAAGGTGCGCTGAGGTCGTTGATCCAACTC | -0.264 | 0.111 | -0.817 | -0.343 | -0.175 | 2.58 | 1.74 | 1.4 | -0.803 | 0.681 | 1.13 | 0.294 | -0.0595 | 1.12 | 0.936 | 3.59 | 1.87 | 3.64 |
| GGAACGAGAGCAAGTTGATAGCAGAGTTTGATGG | 0.286 | -0.607 | -0.891 | -0.825 | -0.674 | -0.482 | 0.00313 | -0.584 | -0.345 | -0.427 | -0.683 | -0.186 | -0.0143 | 0.292 | 0.0687 | -0.547 | -1.15 | -0.0204 |
| TCTGCTAGGTCAGTGGGTCAGCTAACGAGCTGCC | 4.42 | 5.76 | 0.364 | -0.282 | 1.24 | 0.857 | -0.958 | 2.11 | -0.00938 | 3.77 | 3.84 | 3.92 | 4.5 | 0.404 | 2.23 | 1.94 | 0.337 | -0.31 |
| GCTGCTAGGTCAGCTGATGGTCAGCTAAAGCTCG | 3.51 | 2.35 | -1.32 | -1.88 | 0.56 | -0.015 | -1.12 | 0.983 | -1.22 | 3.57 | 2.88 | 3.97 | 4.38 | 0.423 | 0.813 | 1.83 | -0.0581 | -1.09 |
| CCTAGCAGGCCAGTCTGGGTCACTCAAGGCTTGA | 1.92 | 2.62 | -1.53 | -2.16 | -0.0647 | 0.811 | -0.718 | 1.45 | -1.53 | 1.42 | 2.01 | 1.09 | 1.2 | -0.216 | 1.05 | 3.14 | 0.462 | -0.0969 |
